Compound activity as filed in PubChem BioAssay.
ELG1 repair inh: blocks ELG1-dependent DNA repair in HEK293T cells; HEK293T ELG1-luciferase reporter, luminescence, 16 h; DNA damage induced by 5-fluorouridine; Potency, µM (top dose mostly 46.1 µM), for the others: at the top dose activity change, negative = inhibition, hits mostly inhibitors; hit rate 2.3% among 330,000; also: % is scaled to controls: 0 for no effect and ±100 for the full control effect; nearly all actives have a fitted effect of over 55% in size
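In this reporter screen, reduction of luminescence relative to DMSO vehicle indicated activity. Compounds and 5-fluorouridine were added together to 2,000 cells per well, incubated for 16 hr at 37 °C, then developed with ONE-Glo.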
NPC1 promoter act: activates the NPC1 promoter; Huh7 NPC1 promoter luciferase reporter, 24 h; Potency, µM (highest dose often 9.22 µM), for the others: top-dose activation, usual class: activators; hit rate 2.4% among 320,000; also: % of control where 0% means no effect; nearly all actives have a fitted effect of over 60% in size
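Luminescence from an NPC1 promoter-driven luciferase reporter in stably transfected Huh7 cells was measured after 24 h compound treatment at 37 °C, followed by 10 min ambient incubation with luciferase detection reagent.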
ELG1 genotoxic: inducers of genotoxicity in HEK293T ELG1-luciferase cells; HEK293T ELG1-luciferase reporter, luminescence, 16 h; Potency, µM (titrated, usually from 46 µM), inactives show at the top dose activity change, positive = activation, usual class: activators; hit rate 1.3% among 330,000; also: % of control where 0% means no effect; nearly all actives have a fitted effect of over 60% in size
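HEK293T cells expressing luciferase-tagged ELG1 were exposed to compound or DMSO vehicle for 16 hr at 37 °C and 5% CO2. Luciferase activity was then measured with ONE-Glo after 30 min at room temperature.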
SMN2 splice enh: SMN2 splice variant enhancement | Potency, µM (doses to about 46.1 µM), for the others: at the top dose activity change, positive = activation, usual class: activators | HEK293 SMN2-luciferase splicing reporter, luminescence, 30-36 h | hit rate 2.8% among 210,000; also: % of control where 0% means no effect; nearly all actives have a fitted effect of over 55% in size
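qHTS luciferase splicing reporter: luminescence rises when SMN2 exon 7 is included in transfected HEK293 cells. Compound exposure lasted 30-36 h at 37C, with 4.5 mM final sodium butyrate as control, followed by a ONE-Glo read.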
FLuc counter: counter-screen for miR-21 project: firefly luciferase inhibitors or activators; P08659; purified FLuc, Km substrates, luminescence inhibition; Potency, µM (top dose mostly 57.5 µM), for inactives: top-dose activity change, negative = inhibition, actives largely listed as inhibitors; hit rate 6.9% among 360,000;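 also: plate controls were vehicle for no effect and reference inhibitor for full effect; nearly all actives have a fitted effect of over 55% in size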
Target sequence (P08659 whole entry, looked up): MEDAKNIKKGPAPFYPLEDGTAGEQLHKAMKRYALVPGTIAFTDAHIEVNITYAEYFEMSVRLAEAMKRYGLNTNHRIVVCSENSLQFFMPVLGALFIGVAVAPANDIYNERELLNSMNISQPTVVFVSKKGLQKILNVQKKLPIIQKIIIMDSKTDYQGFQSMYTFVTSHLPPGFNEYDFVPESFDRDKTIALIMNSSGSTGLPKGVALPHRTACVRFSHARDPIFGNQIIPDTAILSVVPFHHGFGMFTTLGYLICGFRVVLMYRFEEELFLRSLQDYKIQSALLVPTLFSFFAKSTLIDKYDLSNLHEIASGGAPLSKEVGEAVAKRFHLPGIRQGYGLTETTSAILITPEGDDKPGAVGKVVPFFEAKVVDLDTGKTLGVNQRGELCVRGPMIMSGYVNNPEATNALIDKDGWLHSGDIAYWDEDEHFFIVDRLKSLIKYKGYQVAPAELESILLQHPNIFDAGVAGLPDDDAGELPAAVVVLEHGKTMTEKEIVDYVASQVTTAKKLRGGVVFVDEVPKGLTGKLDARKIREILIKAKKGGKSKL
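Biochemical qHTS of compounds, final roughly 60 µM downward over six points, against 10 nM purified firefly luciferase using Km concentrations of substrates (10 uM D-luciferin, 10 uM ATP) in Tris acetate pH 7.5 buffer; luminescence output.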
Rab9 prom act: activators of Rab9 promoter; Huh7 Rab9 promoter-luciferase reporter, luminescence, 24 h; Potency, µM (titrated, usually from 9.22 µM), without a hit: at the top dose activation, negative = inhibition, most hits filed as activators; hit rate 2.8% among 320,000; also: % of control where 0% means no effect; nearly all actives have a fitted effect of over 60% in size
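Stable Rab9-luc Huh7, 1500 cells/well, 2 h settle; cmpd in DMSO, 24 h, 37 °C/5% CO2; luciferase reagent 10 min RT; luminescence.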
An asterisk follows results filed as active; [ ] = remark or other dose. The list is not random: actives were taken first. Their share in the collection is about 9.4%. Calls follow the shape of the dose curve; as a rule, active = well fitted curve in the direction sought with a large enough effect; inconclusive = small, poorly fitted or top-dose-only effect, or another doubt; inactive = no such curve, though single readings can be large; an effect the other way counts as inactive or inconclusive. Potency is read from the fitted curve at half-maximal effect.

Screening COCCNC(=O)C(c1ccncc1)N(Cc1ccccc1)C(=O)Cn1nnc2ccccc21 (stereo unspecified) returned ELG1 repair inh inconclusive, NPC1 promoter act inconclusive, ELG1 genotoxic -0.2%, SMN2 splice enh 12.6µM*, FLuc counter inconclusive and Rab9 prom act inconclusive.
For Cc1sc(NC(=O)c2cccnc2)nc1-c1ccccc1 the results were ELG1 repair inh -2.9%, NPC1 promoter act -1.9%, ELG1 genotoxic 1.5%, SMN2 splice enh 0.7%, FLuc counter -8.3% and Rab9 prom act 0.0%.
Screening Cc1ccc(/C=C(\NC(=O)c2ccccc2)C(=O)N2CCCCC2)cc1 returned ELG1 repair inh -11.8%, NPC1 promoter act -4.7%, ELG1 genotoxic -3.8%, FLuc counter 1.8% and Rab9 prom act -2.9%.
`CCOc1ccccc1NC(=O)Cn1c(=O)n(Cc2ccc(OC)cc2)c(=O)c2oc3ccccc3c21` gave FLuc counter -4.8%.
For CCOC(=O)Nc1ccc2c(COC(=O)C(NS(=O)(=O)c3ccc(Cl)cc3)C(C)O)cc(=O)oc2c1 (stereo unspecified) the results were ELG1 repair inh 20.6µM* and ELG1 genotoxic -2.0%.
`O=C(COC(=O)c1ccc(O)cc1O)Nc1ccc(Cl)cn1` gave ELG1 repair inh 6.8%, NPC1 promoter act -5.4%, ELG1 genotoxic -4.1%, FLuc counter 6.1% and Rab9 prom act 17.1%.
Screening COC(=O)c1ccccc1NC(=O)C1=CC(c2ccc(C)cc2)=NS(=O)(=O)N1C returned FLuc counter -2.0%.
Screening COc1ccc(S(=O)(=O)NCC(c2ccco2)N2CCN(c3ccccc3F)CC2)cc1C (stereo unspecified) returned FLuc counter 3.7%.
For CCc1cc(C(=O)N2CCN(c3ccccc3)CC2)no1 the results were SMN2 splice enh -0.3% and FLuc counter -14.2%.
For O=C(Nc1ccccc1C(=O)N/N=C/c1ccncc1)c1ccccc1 the results were ELG1 repair inh inconclusive, NPC1 promoter act inconclusive, ELG1 genotoxic -13.9%, FLuc counter 1.9µM* and Rab9 prom act inconclusive.
For Cc1ccc(C2CC(=O)C=C(Nc3ccc(Cl)cc3)C2)cc1 (stereo unspecified) the results were ELG1 repair inh 1.5%, NPC1 promoter act 0.8%, ELG1 genotoxic 2.3%, SMN2 splice enh -2.8%, FLuc counter -1.2% and Rab9 prom act 1.4%.
Cc1cccc(C(=O)N[C@H](C(=O)Nc2ncc(C)s2)C(C)C)c1 was read as ELG1 repair inh inconclusive, NPC1 promoter act -21.3%, ELG1 genotoxic inconclusive, SMN2 splice enh 14.1µM*, FLuc counter -9.2% and Rab9 prom act -30.8%.
For COc1ccc(C(=O)Cn2nnc(-c3ccccc3NC(=O)C3CC3)n2)cc1 the results were ELG1 repair inh -3.0%, NPC1 promoter act -2.0%, ELG1 genotoxic -4.2%, SMN2 splice enh -17.2%, FLuc counter -0.8% and Rab9 prom act 4.1%.
`COc1ccccc1N1CCN(/N=C\c2ccc(C)o2)CC1` gave ELG1 repair inh inconclusive, NPC1 promoter act 3.55µM*, ELG1 genotoxic inconclusive, SMN2 splice enh 11.2µM*, FLuc counter 21.3µM* and Rab9 prom act 3.16µM*.
Cc1ccc(CNC(=O)CCCCCNC(=O)N2CCn3c2nc2ccccc23)cc1 was read as ELG1 repair inh 5.6%, NPC1 promoter act -2.1%, ELG1 genotoxic 0.0%, FLuc counter 15.1µM* and Rab9 prom act -0.5%.
For COc1ccc(N2CCN(Cc3nc4c(c(=O)[nH]c(=O)n4C)n3CCCc3ccccc3)CC2)cc1 the results were ELG1 repair inh 8.91µM*, NPC1 promoter act -6.9%, ELG1 genotoxic -3.6%, SMN2 splice enh 8.0%, FLuc counter 1.2% and Rab9 prom act -4.0%.
Screening Clc1ccc(CSc2ccc(-c3ccccn3)nn2)cc1 returned ELG1 repair inh inconclusive, NPC1 promoter act inconclusive, ELG1 genotoxic 23.1µM*, SMN2 splice enh -42.1%, FLuc counter inconclusive and Rab9 prom act inconclusive.
Screening C/C(=N\Nc1ccccn1)c1ccc(S(=O)(=O)NCc2ccco2)cc1 returned ELG1 repair inh -24.7%, NPC1 promoter act -0.2%, ELG1 genotoxic 0.0%, SMN2 splice enh 24.4%, FLuc counter inconclusive and Rab9 prom act -2.9%.
`CCC(=O)N1CCc2cc(CNS(=O)(=O)c3cc(OC)ccc3OC)ccc21` gave FLuc counter -1.3%.
`CSc1cccc(NC(=O)c2ccc3c(c2)c(C)c(C)n3Cc2ccc(F)cc2)c1` gave FLuc counter -8.9%.
`CCOc1ccc(Oc2ccc(C(F)(F)F)cc2N)cc1` gave ELG1 repair inh inconclusive, NPC1 promoter act 10.9%, ELG1 genotoxic 13.0%, SMN2 splice enh 6.1%[1.84 µM], FLuc counter inconclusive and Rab9 prom act 7.9%.
`CC1Cc2ccccc2N1C(=O)COC(=O)c1c2c(nc3ccccc13)CCCCC2` (stereo unspecified) gave ELG1 repair inh 13µM*, NPC1 promoter act 10.8%, ELG1 genotoxic -12.8%, SMN2 splice enh -16.2%, FLuc counter inconclusive and Rab9 prom act 11.9%.
CC(C)C(=O)OCc1cc(=O)n2nc(C3CC3)sc2n1 was read as FLuc counter 6.7%.
`Brc1ccc(-c2csc(NNC3=NCCCCC3)n2)cc1` gave ELG1 repair inh 21.5%, NPC1 promoter act 5.9%, ELG1 genotoxic -3.0%, FLuc counter 19µM* and Rab9 prom act -6.4%.
Cn1cccc1/C=N/NC(=O)c1cccs1 was read as ELG1 repair inh inconclusive, NPC1 promoter act inconclusive, ELG1 genotoxic inconclusive, FLuc counter 15.1µM* and Rab9 prom act inconclusive.
COc1ccc(-n2cc(C(=O)c3ccc4ccccc4c3O)cn2)cc1 was read as ELG1 repair inh 4.1%, NPC1 promoter act -1.3%, ELG1 genotoxic -0.4%, SMN2 splice enh 2.9%, FLuc counter -3.6% and Rab9 prom act 9.7%.
Cc1ccccc1NC(=O)CN(C)S(=O)(=O)c1cccc2nsnc12 was read as FLuc counter 2.7%.
CCCCCc1ccc(-c2cn(Cc3cccc(OC)c3)nn2)cc1 was read as ELG1 repair inh 2.3%, NPC1 promoter act -5.4%, ELG1 genotoxic -0.6%, FLuc counter inconclusive and Rab9 prom act -0.4%.
`OCCN1CCN(Cc2cc(Cl)c3cccnc3c2O)CC1` gave ELG1 repair inh -17.0%, NPC1 promoter act -2.7%, ELG1 genotoxic 10.0%, SMN2 splice enh -46.7%, FLuc counter 0.0% and Rab9 prom act 6.6%.
`O=C(/C(C=Nc1ccc(F)cc1)=C(/O)c1ccco1)C(F)(F)F` gave ELG1 repair inh inconclusive, NPC1 promoter act 2.3%, ELG1 genotoxic 7.31µM*, SMN2 splice enh inconclusive, FLuc counter 8.49µM* and Rab9 prom act 23.9%.
